Measurements reported in PubChem BioAssay (NCI).
About 79,000 compounds went through this panel and 15% of them were active in at least one assay; those are over-represented in the sample as a whole. Calls of active or inactive are those of the source. Rule as the data show it: active = growth inhibition above about 70%; inactive = the rest.

Columns and labels:
[1] = NCI Yeast Anticancer Drug Screen. Data for the rad52 strain (AID 147);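 also: 0% = growth of vehicle-treated control cultures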; settings: S. cerevisiae rad52 mutant growth inhibition, active compounds read high
How it was run: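 Screen used a yeast mutant impaired in DNA repair. After compound exposure, growth was measured. Values reflect inhibition compared with vehicle-treated cells.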

[2] = NCI Yeast Anticancer Drug Screen. Data for the wt1 strain (AID 149);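 also: 0% = growth of vehicle-treated wt1 cultures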; settings: S. cerevisiae wt1 strain (SPY 50644) growth inhibition, active compounds read high
How it was run: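 Growth inhibition read against vehicle controls after compound exposure of the wt1 yeast strain.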

[3] = NCI Yeast Anticancer Drug Screen. Data for the rad50EPP+ strain (AID 151);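 also: 0% = growth of vehicle-treated control cultures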; settings: S. cerevisiae rad50 mutant strain, active compounds read high
How it was run: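 Exposing the rad50EPP+ strain to each compound, growth was compared with vehicle-only cultures to give inhibition.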

[4] = NCI Yeast Anticancer Drug Screen. Data for the rad50 strain (AID 155);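 also: 0% = growth of vehicle-only cultures of the same strain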; settings: S. cerevisiae rad50 strain growth inhibition, active compounds read high
How it was run: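 Readout: growth inhibition relative to vehicle-treated cultures. Compound exposure was carried out in a genetically defined yeast strain deficient in DNA damage repair.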

[5] = NCI Yeast Anticancer Drug Screen. Data for the mec2-1 strain (AID 157); settings: S. cerevisiae mec2-1 strain, active compounds read high
How it was run: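 Readout is yeast growth inhibition, normalised to vehicle-treated controls, in the mec2-1 strain exposed to compound.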

[6] = NCI Yeast Anticancer Drug Screen. Data for the rad14 strain (AID 159);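 also: 0% = growth of vehicle-treated control cultures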; settings: S. cerevisiae rad14 strain growth inhibition, active compounds read high
How it was run: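 Growth inhibition vs vehicle controls; genetically altered yeast strain (DNA damage repair defect) treated with test compounds.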

[7] = NCI Yeast Anticancer Drug Screen. Data for the sgs1 mgt1 strain (AID 161);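 also: 0% = growth of cultures given vehicle only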; settings: S. cerevisiae sgs1 mgt1 strain, active compounds read high
How it was run: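 This yeast growth screen uses a strain with defined DNA-repair lesions; compound-treated growth is compared with vehicle-treated growth.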

[8] = NCI Yeast Anticancer Drug Screen. Data for the CLN2oe strain (AID 163);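 also: 0% = growth of vehicle-only control cultures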; settings: S. cerevisiae CLN2oe strain, active compounds read high
How it was run: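 Values reflect how much compound exposure reduced yeast growth, referenced to vehicle-exposed cells. Assay organism is a strain with a defined genetic change affecting cell-cycle control.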

[9] = NCI Yeast Anticancer Drug Screen. Data for the cln2 rad14 strain (AID 165);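 also: 0% = growth equal to vehicle treated cultures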; settings: S. cerevisiae cln2 rad14 strain, active compounds read high
How it was run: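 Relative to vehicle controls, growth inhibition of compound-treated cln2 rad14 yeast was recorded.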

[10] = NCI Yeast Anticancer Drug Screen. Data for the bub3 strain (AID 167); settings: S. cerevisiae bub3 mutant strain, active compounds read high
How it was run: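 Readout: yeast growth inhibition, expressed relative to vehicle-only wells. The test organism is a mutant strain from a panel with lesions in DNA repair or checkpoint genes.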

[11] = NCI Yeast Anticancer Drug Screen. Data for the wt2 strain (AID 169);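 also: 0% = growth of vehicle-treated yeast cultures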; settings: S. cerevisiae wt2 strain growth inhibition, active compounds read high
How it was run: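 Values express reduction in yeast growth under compound treatment, referenced to vehicle-treated cells.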

[12] = NCI Yeast Anticancer Drug Screen. Data for the mlh1 strain (AID 171);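 also: 0% = growth of vehicle-treated control cultures of the same strain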; settings: S. cerevisiae mlh1 strain growth inhibition, active compounds read high
How it was run: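 Steps: expose the defined-mutant yeast strain to compound; expose a parallel culture to vehicle; measure growth; express compound effect as inhibition relative to the vehicle culture.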

[13] = NCI Yeast Anticancer Drug Screen. Data for the sgs1 strain (AID 173);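 also: 0% = growth of vehicle-only control cultures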; settings: S. cerevisiae sgs1 mutant, active compounds read high
How it was run: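 Treat defined-mutant yeast with compound; measure growth; calculate inhibition relative to vehicle-treated cells.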

[14] = NCI Yeast Anticancer Drug Screen. Data for the mlh1 rad18 strain (AID 175); settings: S. cerevisiae mlh1 rad18 strain growth inhibition, active compounds read high
How it was run: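 Test agents were incubated with a yeast strain of defined genotype (DNA damage repair defect). Inhibition of growth was derived by comparison with vehicle-exposed cultures.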

[15] = NCI Yeast Anticancer Drug Screen. Data for the rad18 strain (AID 177); settings: S. cerevisiae rad18 mutant growth inhibition, active compounds read high
How it was run: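 A genetically defined yeast mutant impaired in DNA damage repair was treated with test compounds, then its growth was measured against cultures receiving vehicle alone.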

[16] = at 5.0 µM (retest, dose inferred, filed as 0.5)
[17] = at 50.0 µM (retest, dose inferred, filed as 5.0)

Measured: growth inhibition

O=C(N/N=C\c1c(Cl)cccc1Cl)N/N=C/c1c(Cl)cccc1Cl
inactive: [1]; at 1.2 µM 14% | [1]; at 3.7 µM 14% | [1]; at 11.0 µM 23% | [1]; at 33.0 µM 22% | [1]; at 100.0 µM 25% | [2]; at 1.2 µM -2% | [2]; at 3.7 µM 8% | [2]; at 11.0 µM 4% | [2]; at 33.0 µM 17% | [2]; at 100.0 µM 29% | [3]; at 1.2 µM 7% | [3]; at 3.7 µM 19% | [3]; at 11.0 µM 10% | [3]; at 33.0 µM 2% | [3]; at 100.0 µM 5% | [4]; at 1.2 µM 14% | [4]; at 3.7 µM 12% | [4]; [16] 30% | [4]; at 11.0 µM 21% | [4]; at 33.0 µM 14% | [4]; at 50.0 µM -7.7% | [4]; at 100.0 µM 5% | [5]; at 1.2 µM 21% | [5]; at 3.7 µM 25% | [5]; [16] 35% | [5]; at 11.0 µM 12% | [5]; at 33.0 µM 0% | [5]; at 50.0 µM -13.8% | [5]; at 100.0 µM 3% | [6]; at 1.2 µM -4% | [6]; at 3.7 µM -21% | [6]; at 11.0 µM 8% | [6]; at 33.0 µM -7% | [6]; at 100.0 µM -12% | [7]; [16] -13% | [7]; [17] 29% | [7]; at 50.0 µM 9.15% | [8]; at 1.2 µM -8% | [8]; at 3.7 µM -12% | [8]; at 11.0 µM -21% | [8]; at 33.0 µM -8% | [8]; at 100.0 µM -10% | [9]; [16] 49% | [9]; at 50.0 µM 13.7% | [10]; at 1.2 µM 6% | [10]; at 3.7 µM 11% | [10]; [16] 36% | [10]; at 11.0 µM -3% | [10]; at 33.0 µM 0% | [10]; [17] 58% | [10]; at 50.0 µM 12.2% | [10]; at 100.0 µM 1% | [11]; at 1.2 µM 11% | [11]; at 3.7 µM 7% | [11]; at 11.0 µM 7% | [11]; at 33.0 µM -3% | [11]; at 100.0 µM 17% | [12]; at 1.2 µM -13% | [12]; at 3.7 µM -7% | [12]; at 11.0 µM -3% | [12]; at 33.0 µM -9% | [12]; at 100.0 µM -8% | [13]; at 1.2 µM 8% | [13]; at 3.7 µM 1% | [13]; at 11.0 µM 19% | [13]; at 33.0 µM 10% | [13]; at 100.0 µM 5% | [14]; [16] 38% | [14]; at 50.0 µM 55.9% | [15]; at 1.2 µM -10% | [15]; at 3.7 µM 1% | [15]; at 11.0 µM -11% | [15]; at 33.0 µM -10% | [15]; at 100.0 µM -13%
active: [4]; [17] 97% | [5]; [17] 98% | [9]; [17] 70% | [14]; [17] 88%

COc1ccc(/C=C(\NC(=O)c2ccccc2)C(=O)NN(C)c2ccnc3cc(Cl)ccc23)cc1OC
inactive: [1]; at 1.2 µM 3% | [1]; at 3.7 µM 1% | [1]; at 11.0 µM 12% | [1]; at 33.0 µM 5% | [1]; at 100.0 µM 27% | [2]; at 1.2 µM -41% | [2]; at 3.7 µM 0% | [2]; at 11.0 µM 3% | [2]; at 33.0 µM 11% | [2]; at 100.0 µM 15% | [3]; at 1.2 µM 4% | [3]; at 3.7 µM 20% | [4]; at 1.2 µM -1% | [4]; at 3.7 µM 7% | [4]; [16] 0% | [4]; at 11.0 µM 19% | [4]; at 33.0 µM 30% | [4]; [17] 30% | [4]; at 100.0 µM 36% | [5]; at 1.2 µM -2% | [5]; at 3.7 µM -3% | [5]; [16] -12% | [5]; at 11.0 µM 0% | [5]; at 33.0 µM 11% | [5]; [17] -14% | [5]; at 50.0 µM 28.6% | [5]; at 100.0 µM 10% | [6]; at 1.2 µM 2% | [6]; at 3.7 µM 5% | [6]; at 11.0 µM 8% | [6]; at 33.0 µM 8% | [6]; at 100.0 µM 6% | [7]; [16] -6% | [7]; [17] -6% | [8]; at 1.2 µM -2% | [8]; at 3.7 µM 6% | [8]; at 11.0 µM 38% | [8]; at 33.0 µM 48% | [8]; at 100.0 µM 58% | [9]; [16] 28% | [9]; [17] 5% | [9]; at 50.0 µM 55.4% | [10]; at 1.2 µM -4% | [10]; at 3.7 µM -4% | [10]; [16] 9% | [10]; at 11.0 µM 22% | [10]; at 33.0 µM 32% | [10]; [17] 49% | [10]; at 100.0 µM 50% | [11]; at 1.2 µM -1% | [11]; at 3.7 µM 4% | [11]; at 11.0 µM 31% | [11]; at 33.0 µM 36% | [11]; at 100.0 µM 27% | [12]; at 1.2 µM -2% | [12]; at 3.7 µM 1% | [12]; at 11.0 µM 6% | [12]; at 33.0 µM 15% | [12]; at 100.0 µM 25% | [13]; at 1.2 µM 0% | [13]; at 3.7 µM 3% | [13]; at 11.0 µM 7% | [13]; at 33.0 µM 21% | [13]; at 100.0 µM 31% | [14]; [16] 0% | [14]; [17] 1% | [15]; at 1.2 µM 2% | [15]; at 3.7 µM 5% | [15]; at 11.0 µM 11% | [15]; at 33.0 µM 41% | [15]; at 100.0 µM 50%
active: [3]; at 11.0 µM 78% | [3]; at 33.0 µM 90% | [3]; at 100.0 µM 78% | [4]; at 50.0 µM 86.5% | [7]; at 50.0 µM 73.1% | [10]; at 50.0 µM 90.2% | [14]; at 50.0 µM 87.1%
